The text below walks through data of PubChem BioAssay (NCATS).

A number with no mark means an inactive call. Results filed as inconclusive are left out. Activity calls are given as the source filed them. The call rests on the fitted dose curve; in most records, active means well fitted curve in the direction sought with a large enough effect; inconclusive means small, poorly fitted or top-dose-only effect, or another doubt; inactive means no such curve, though single readings can be large; an effect the other way counts as inactive or inconclusive.

The target in experiment [1] is Glutathione peroxidase 1 (Homo sapiens) (UniProt P07203). Put plainly: Primary qHTS Assay for Inhibitors of Recombinant Selenoprotein Glutathione Peroxidase 1 (GPX1) (AID 1845191). Further: nearly all actives have a fitted effect of over 65% in size. On activity, negative = inhibition: on the % scale 0 is the no-effect control and ±100 the full control effect. A digest of the protocol:
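GPX1 10 nM, GR 100 nM, GSH 1 mM, NADPH 0.5 mM, CHP 0.5 mM (final). 30-min cpd preincubation, RT. Ex340/Em450 read t=0, t=15 min.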
A general note: qHTS replaces the single test concentration by a dilution series.

For experiment [2], the target named is Phospholipid hydroperoxide glutathione peroxidase GPX4 (Homo sapiens) (UniProt P36969). Kind of experiment: Primary qHTS Assay for Inhibitors of Recombinant Selenoprotein Glutathione Peroxidase 4 (GPX4) (AID 1845192). Further: nearly all actives have a fitted effect of over 65% in size. On activity change, negative = inhibition: series mostly up to about 50 µM; on the % scale 0 is the no-effect control and ±100 the full control effect. An outline of the steps: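 qHTS, GR-coupled: GPX4 200 nM + cpd 30 min RT → GSH 1 mM, NADPH 0.5 mM, GR 100 nM → CHP 0.5 mM start; fluor 340/450 at t0 and t15 min; no-enzyme wells as control.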
Chain of Phospholipid hydroperoxide glutathione peroxidase GPX4 (Homo sapiens) (P36969 whole entry, looked up): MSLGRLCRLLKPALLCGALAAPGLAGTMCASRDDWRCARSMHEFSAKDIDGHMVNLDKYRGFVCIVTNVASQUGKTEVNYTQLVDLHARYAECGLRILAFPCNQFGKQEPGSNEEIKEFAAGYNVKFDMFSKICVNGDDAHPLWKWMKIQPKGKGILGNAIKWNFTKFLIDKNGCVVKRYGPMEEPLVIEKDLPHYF

Experiment [3] deals with Luciferin 4-monooxygenase (Photinus pyralis) (UniProt P08659). Put plainly: Primary firefly luciferase (FLuc) qHTS assay for identification of artifact compounds. (AID 1845220). Further: nearly all actives have a fitted effect of over 60% in size.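 On activity change, negative = inhibition: series mostly up to about 54 µM; plate controls were DMSO vehicle for no effect and no enzyme for full effect.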 An outline of the steps: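 qHTS, 15 min compound preincubation with substrate (10 uM luciferin, 10 uM ATP) at RT, then 10 nM FLuc; 5 min; luminescence; % inhibition vs no-enzyme/DMSO controls, 4-parameter Hill fit.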

Experiment [4] is described as follows: Primary fluorescence-based thiol-reactive (MSTI) qHTS assay for identification of artifact compounds. (AID 1845221). Further: nearly all actives have a fitted effect of over 65% in size. Further: potency means the concentration at half of the fitted maximal effect.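 On activity change, negative = thiol reactive: series mostly up to about 54 µM; thiol-reactive compounds lower the probe fluorescence signal.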 A digest of the protocol: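 In PBS pH 7.4 with 2% DMSO, each compound met 4 uM MSTI for one hour at ambient temperature, shielded from light, before fluorescence detection.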
Experiment [5] is described as follows: NCATS anti-infectives library activity on HEK293 viability as a counter-qHTS vs the C. elegans viability qHTS (AID 1745854).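 Further: HEK293 cells exposed to compounds for 24 hr before the viability read; on the % scale 0 is the no-effect control and ±100 the full control effect.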 A digest of the protocol:
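Counter-screen for cytotoxicity: HEK293, 24 hr, 37C, compounds up to 41.7 uM final (a dilution series, 1:5). Readout CellTiter-Glo luminescence, 10 min RT. Digitonin control, 83.3 uM final.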

In experiment [6] the test system is Nanoluciferase (engineered Oplophorus gracilirostris luciferase). Put plainly: Primary Nanoluciferase (NLuc) qHTS assay for identification of artifact compounds. (AID 1845222). Further: series mostly up to about 54 µM. An outline of the steps: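 Luminescence read-out of secreted NLuc in S16 cell conditioned medium (1:55); compounds tested with 15 min RT preincubation, then Nano-Glo substrate 1:100, 5 min. % inhibition vs no-enzyme and DMSO controls, 4-parameter Hill fit.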

Experiment [7] can be described thus: Primary redox qHTS assay for identification of artifact compounds. (AID 1845223).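 Further: 0% = DMSO and 100% = reference compound.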 A digest of the protocol: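 Redox-cycling detection via DTT (250 uM final) oxidation coupled to Amplex Red (25 uM)/HRP (250 mU/mL) in HBSS. 15 min preincubation plus 30 min after DTT, room temperature. Ex/Em 525/598 nm; 4-parameter Hill fit against DMSO and 10 uM DA3003.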

Chain of Glutathione peroxidase 1 (Homo sapiens) (P07203 whole entry, looked up): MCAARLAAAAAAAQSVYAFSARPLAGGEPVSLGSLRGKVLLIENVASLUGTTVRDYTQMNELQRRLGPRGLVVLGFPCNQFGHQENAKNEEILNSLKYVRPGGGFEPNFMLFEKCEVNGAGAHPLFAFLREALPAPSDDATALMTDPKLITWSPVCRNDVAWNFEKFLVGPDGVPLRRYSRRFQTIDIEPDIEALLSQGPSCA

As to `COc1cccc(OC)c1-c1ccc(C[C@H](NC(=O)c2c(Cl)cccc2Cl)C(=O)O)cc1`, the Potency result in experiment [1], in experiment [2] and in experiment [3] was “inactive” throughout.

`C=C1CC[C@H]2[C@@](C)(CCC(OC3OC(CO)C(O)C(O)C3O)[C@@]2(C)CO)C1C(=O)CC1=CCOC1=O` (some centres undefined): the Potency result in experiment [1], in experiment [2] and in experiment [3] was “inactive” throughout. Besides, the Potency in experiment [4] was 3.27 µM (active).

As for `COc1cccc2c1c(O)c(C(=O)N(C)c1ccc(C(F)(F)F)cc1)c(=O)n2C`, the call in experiment [5] was inactive. In addition, the Potency entry in experiment [1], in experiment [2], in experiment [3], in experiment [4], in experiment [6] and in experiment [7] was “inactive” throughout.

`CC1CC(=O)C2=C(O1)OC1(C)CCC3C(C)(C)C4OC4C(=O)C3(C)C1C2` (centres undefined): the Potency result in experiment [1], in experiment [2], in experiment [3] and in experiment [6] was “inactive” in each case. Further, the Potency in experiment [4] is 16.5 µM (active).

`C[C@@H]1CC[C@]2(C(=O)O[C@@H]3O[C@H](CO[C@@H]4O[C@H](CO)[C@@H](O)[C@H](O)[C@H]4O)[C@@H](O)[C@H](O)[C@H]3O)CC[C@]3(C)C(=CCC4[C@@]5(C)CC[C@H](O)[C@](C)(C(=O)O)C5CC[C@]43C)[C@@H]2[C@]1(C)O` (some centres undefined): the Potency result in experiment [1] and in experiment [2] was “inactive” in each case. In addition, the activity change, negative = inhibition in experiment [3] is -0.663% [at 11.6 µM]. In addition, in experiment [4], the activity change, negative = thiol reactive is 22.8% [at 11.5 µM]. In addition, the activity, negative = inhibition in experiment [6] is 2.17% [at 11.6 µM].

As to `CC(=O)O[C@@H]1C(=O)C(C)=C(CCC(C)CC(=O)O)[C@@]2(C)CCCC(C)(C)C12` (some centres undefined), the Potency result in experiment [1], in experiment [2], in experiment [3], in experiment [4] and in experiment [6] was “inactive” in each case.

Take `CC1(C)CC[C@]2(C(=O)O[C@@H]3O[C@H](CO[C@@H]4O[C@H](CO)[C@@H](O)[C@H](O)[C@H]4O)[C@@H](O)[C@H](O[C@@H]4O[C@H](CO)[C@@H](O)[C@H](O)[C@H]4O)[C@H]3O)[C@H](O)C[C@]3(C)C(=CCC4[C@@]5(C)CC[C@H](O[C@@H]6OC[C@@H](O)[C@H](O)[C@H]6O)[C@@](C)(C(=O)O)C5CC[C@]43C)[C@@H]2C1` (some centres undefined): the Potency result in experiment [1] and in experiment [2] was “inactive” in each case. For the same compound, the outcome in experiment [3] was “inactive [at 11.6 µM]”. Further, the activity change, negative = thiol reactive in experiment [4] was 59.1% [at 11.5 µM]. Moreover, the activity, negative = inhibition in experiment [6] was -3.16% [at 11.6 µM].

For `C=CC(C)(O)CC/C=C(\C)COC1O[C@H](CO)[C@@H](O)[C@H](O)[C@H]1O` (some centres undefined), the Potency result in experiment [1], in experiment [2], in experiment [3] and in experiment [6] was “inactive” each time. Further, in experiment [4], the Potency was 2.93 µM (active).

Consider `CC1(C)CC[C@]2(C(=O)O[C@@H]3O[C@H](CO)[C@@H](O)[C@H](O)[C@H]3O)CC[C@]3(C)C(=CCC4[C@@]5(C)CC[C@H](OC6OC(C(=O)O)C(OC7OC(CO)C(O)C(O)C7O)C(O)C6O)C(C)(C)C5CC[C@]43C)C2C1` (some centres undefined), for which the Potency result in experiment [1] and in experiment [2] was “inactive” throughout. In addition, the activity change, negative = inhibition in experiment [3] was -0.627% [at 11.6 µM]. Besides, in experiment [4], the activity change, negative = thiol reactive is 280% [at 11.5 µM]. In addition, the activity, negative = inhibition in experiment [6] is 0% [at 11.6 µM].

On to `CC(=O)O[C@@H]1C(O)C[C@@]2(C)C(CC[C@@H](C)C23Cc2c(O)cc4c(c2O3)CNC4=O)C1(C)C` (some centres undefined), for which the Potency result in experiment [1], in experiment [2], in experiment [3], in experiment [4] and in experiment [6] was “inactive” throughout.

In the case of `C=C[C@]1(C)C[C@@H](OC(=O)CSC2C[C@H]3CC[C@@H](C2)N3C)[C@]2(C)[C@H](C)CC[C@]3(CCC(=O)[C@H]32)[C@@H](C)[C@@H]1O` (some centres undefined), the Potency entry in experiment [1], in experiment [2], in experiment [3], in experiment [4] and in experiment [6] was “inactive” throughout.

For `C=C1CC[C@@]2(OC1)O[C@H]1CC3[C@@H]4CC=C5C[C@H](O[C@H]6OC[C@@H](O)C(O)[C@@H]6O[C@@H]6O[C@@H](C)[C@H](O)[C@@H](O[C@@H]7O[C@H](CO)[C@@H](O)[C@H](O)[C@H]7O)[C@H]6O)C[C@@H](O)[C@]5(C)C4CC[C@]3(C)[C@H]1[C@@H]2C` (some centres undefined), the Potency entry in experiment [1] and in experiment [2] was “inactive” each time. In addition, the activity change, negative = inhibition in experiment [3] was -10.8% [at 11.6 µM]. Moreover, the activity change, negative = thiol reactive in experiment [4] was 124% [at 11.5 µM]. The activity, negative = inhibition in experiment [6] was -1.92% [at 11.6 µM].

For the compound `C=C1C(O)C(O)C2(CC3C(C)=CCC4C(C)(C(=O)O)CCCC34C)OC2C1O` (centres undefined), the Potency entry in experiment [1], in experiment [2], in experiment [3] and in experiment [6] was “inactive” throughout. Further, the Potency in experiment [4] was 5.21 µM (active).

For `CC1(C)Oc2ncnc(N)c2N=C1c1ccc(C2CCC(CC(=O)O)CC2)cc1` (centres undefined), the Potency entry in experiment [1], in experiment [2], in experiment [3], in experiment [4] and in experiment [6] was “inactive” in each case.

Consider `CNc1nc(C)nc(N[C@H]2CCC[C@@H](C(=O)NCc3ccc(C#N)cc3C(F)(F)F)C2)n1`, for which the Potency result in experiment [1], in experiment [2], in experiment [3], in experiment [4] and in experiment [6] was “inactive” each time.

For `COc1cccc(OC)c1-c1cc(C(=O)N[C@@H](CC(C)C)C(=O)O)nn1-c1ccnc2cc(Cl)ccc12`, the Potency result in experiment [1], in experiment [2], in experiment [3], in experiment [4] and in experiment [6] was “inactive” throughout.

In the case of `O=C(O)CC/C=C\C[C@H]1CO[C@@H](c2ccccc2Cl)O[C@H]1c1ccccc1O`, the Potency result in experiment [1], in experiment [2], in experiment [3], in experiment [4] and in experiment [6] was “inactive” throughout.

As for `C=C(CC/C=C(\C)C(=O)O)C1(O)CC=C(C)CC1` (centres undefined), the Potency entry in experiment [1], in experiment [2], in experiment [3], in experiment [4] and in experiment [6] was “inactive” each time.

Consider `CCC(C)/C=C(C)/C=C/C(=O)C1CCC(O)C(C)(O)C1=O` (centres undefined), for which the Potency result in experiment [1], in experiment [2], in experiment [3] and in experiment [6] was “inactive” in each case. Moreover, in experiment [4], the Potency was 23.8 µM (active).

For `CC1(C)CC[C@]2(C(=O)O[C@@H]3O[C@H](CO[C@@H]4O[C@H](CO[C@@H]5O[C@H](CO)[C@H](O)[C@H](O)[C@H]5O)[C@@H](O)[C@H](O)[C@H]4O)[C@@H](O)[C@H](O[C@@H]4O[C@H](CO)[C@@H](O)[C@H](O)[C@H]4O)[C@H]3O)[C@H](O)C[C@]3(C)C(=CCC4[C@@]5(C)CC[C@H](O[C@@H]6OC[C@@H](O)[C@H](O)[C@H]6O)[C@@](C)(C(=O)O)C5CC[C@]43C)[C@@H]2C1` (some centres undefined), the Potency result in experiment [1] and in experiment [2] was “inactive” each time. In addition, in experiment [3], the outcome was “inactive [at 11.6 µM]”. For the same compound, the activity change, negative = thiol reactive in experiment [4] was 27.9% [at 11.5 µM]. Moreover, the activity, negative = inhibition in experiment [6] is -3.7% [at 11.6 µM].
